The record followed here is PubChem BioAssay (NCATS).

Assay [1] in a line: qHTS Assay for Identification of Small Molecule Agonists for Thrombopoietin (TPO) Signaling Pathway (AID 917). As to conditions: TPO signaling pathway reporter cells, agonist qHTS, stimulated with TPO at its EC50; series mostly up to 38.5 µM. An outline of the steps: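 Ba/F3 (mouse) + hTPO receptor + GpIIb-promoter luciferase; IL-3 withdrawn overnight; compound + 26 pM TPO (EC50), 24 hrs, 37 C, 5% CO2; Steadylite luminescence, 10 min RT.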

For assay [2], the target named is Pyruvate kinase (Leishmania mexicana) (UniProt Q27686). Nature of the assay: qHTS Validation Assay for Inhibitors of Leishmania Mexicana Pyruvate Kinase (AID 945). As to conditions: purified L. mexicana pyruvate kinase, enzyme activity, E451W mutant enzyme; series mostly up to 57.5 µM. An outline of the steps:
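Luminescent ATP detection (PKLight) after a 1 h room-temperature reaction of 0.2 nM LmPYK E451W mutant with 0.5 mM PEP and 0.1 mM ADP at pH 7.2. Activity is normalized to DMSO-only control wells.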

Assay [3] addresses Pyruvate kinase PKM (Homo sapiens) (UniProt P14618). Briefly: qHTS Assay for Activators of Human Muscle Pyruvate Kinase (AID 954; active means well fitted curve in the direction sought with a large enough effect, not every such curve was filed as active). The following applies: purified human muscle pyruvate kinase, luciferase-coupled luminescence, 1 h; series mostly up to 57.5 µM. In short, it runs like this: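 Screening used highly purified human pyruvate kinase M2 under submaximal activity, with PEP at its Km and ADP below Km. After an hour at room temperature, ATP was read by luciferase luminescence.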

The target in assay [4] is Alpha-galactosidase A (Homo sapiens) (UniProt P06280). Nature of the assay: Counterscreen for Glucocerebrosidase Inhibitors: qHTS Assay for Human alpha-Galactosidase at pH 4.5 (AID 992). The following applies: purified enzyme, fluorogenic substrate; series mostly up to 76.9 µM. In short, it runs like this:
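Each compound is preincubated briefly with 2 nM enzyme before substrate addition (80 uM); plates then sit 20 min at ambient temperature, are quenched with 1M NaOH/1M glycine, and read fluorometrically.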

In assay [5] the target is alpha-glucosidase (Oryza sativa, rice) (UniProt Q653V4). Nature of the assay: Counterscreen for Glucocerebrosidase Inhibitors: qHTS Assay for Rice alpha-Glucosidase at pH 5.0 (AID 997). As to conditions: rice alpha-glucosidase enzyme activity; series mostly up to 76.9 µM. An outline of the steps:
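Endpoint fluorogenic assay at pH 5.0: compounds (0.7 nM to 77 uM) titrated against 4 nM rice enzyme and 400 uM 4-MU-alpha-glucoside for 20 min at room temperature; NaOH/glycine stop, read ex 365/em 440 nm, Hill-fitted AC50.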

For assay [6], the target named is ATP-dependent 6-phosphofructokinase (Trypanosoma brucei brucei) (UniProt O15648). Briefly: qHTS Assay to Find Inhibitors of T. brucei phosphofructokinase: hit validation (AID 492961).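 Further: luminescence reports ADP formed as PFK phosphorylates fructose-6-phosphate with ATP.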 The following applies: T. brucei PFK, ADP-Glo luminescence; series mostly up to 24.3 µM. In short, it runs like this:
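PFK 1.25 nM, F6P 0.5 mM, ATP 0.1 mM, MgCl2 5 mM, 0.1 M TEA pH 8.0, Tween20 0.01%, BSA 0.1%; 45 min RT. ADP-Glo two-step detection, luminescence. qHTS titration; curve fitting with curve-class categorization.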

The subject of another assay is AS120. Briefly: qHTS profiling for inhibitors of Plasmodium falciparum proliferation (AID 504749). Further: nearly all actives have a fitted effect of over 60% in size. Further: potency means the concentration at half of the fitted maximal effect. The following applies: P. falciparum in erythrocytes, SYBR Green DNA, 72 h; series mostly up to 28.7 µM. In short, it runs like this:
(§1)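 Fluorescence of SYBR Green-bound parasite DNA, read at 485/535 nm, served as the growth measure. Infected erythrocytes were cultured with compound 72 h; artemisinin (0.29 uM) and DMSO wells defined the normalization range.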

For a further assay, the system named is ATS189. The assay is described as above. The following applies: P. falciparum in erythrocytes, SYBR Green DNA, 72 h; series mostly up to 12.8 µM. In short, it runs like this:
as §1

The subject of the next assay is CP191. The description is as above. The following applies: P. falciparum in erythrocytes, SYBR Green DNA, 72 h; series mostly up to 12.8 µM. In short, it runs like this:
as §1

The test system of another assay is CP237. The description is as above. As to conditions: P. falciparum in erythrocytes, SYBR Green DNA, 72 h; series mostly up to 12.8 µM. An outline of the steps:
as §1

The test system of another assay is CP238. Described as above. As to conditions: P. falciparum in erythrocytes, SYBR Green DNA, 72 h; series mostly up to 12.8 µM. An outline of the steps: as §1
The next assay concerns CP247. The description is as above. The following applies: P. falciparum in erythrocytes, SYBR Green DNA, 72 h; series mostly up to 12.8 µM. In short, it runs like this:
as §1

The test system of a further assay is CP265. Described as above. The following applies: P. falciparum in erythrocytes, SYBR Green DNA, 72 h; series mostly up to 12.8 µM. An outline of the steps:
as §1

Another assay has as its system CP269. The description is as above. The following applies: P. falciparum in erythrocytes, SYBR Green DNA, 72 h; series mostly up to 12.8 µM. In short, it runs like this:
as §1

The test system of another assay is Dd2. The assay is described as above. The following applies: P. falciparum in erythrocytes, SYBR Green DNA, 72 h; series mostly up to 12.8 µM. In short, it runs like this:
as §1

In another assay the test system is P93_24. The assay is described as above. As to conditions: P. falciparum in erythrocytes, SYBR Green DNA, 72 h; series mostly up to 12.8 µM. An outline of the steps:
as §1

For a further assay, the system named is PC26. The assay is described as above. As to conditions: P. falciparum in erythrocytes, SYBR Green DNA, 72 h; series mostly up to 12.8 µM. An outline of the steps: as §1
The next assay deals with PC49. The description is as above. As to conditions: P. falciparum in erythrocytes, SYBR Green DNA, 72 h; series mostly up to 12.8 µM. An outline of the steps:
as §1

The next assay has as its system SC27B. Described as above. The following applies: P. falciparum in erythrocytes, SYBR Green DNA, 72 h; series mostly up to 12.8 µM. In short, it runs like this:
as §1

Assay [7] concerns the target Cytochrome P450 2C9 (Homo sapiens) (UniProt P11712). Nature of the assay: qHTS Assay for Inhibitors and Substrates of Cytochrome P450 2C9 (AID 883). Further: nearly all actives have a fitted effect of over 60% in size. As to conditions: recombinant CYP2C9, luciferin-H luminescence, 60 min; series mostly up to 57.1 µM. An outline of the steps:
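Human CYP2C9 (10nM) hydroxylated Luciferin-H (100uM, at its KM) to luciferin in 25mM KPO4. Compound was preincubated 10 min at 37C, then NADPH regeneration started a 60 min reaction at 37C. Luminescence was read after detection reagent, normalized to 57uM sulphaphenazole.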

Inconclusive results are not listed. Active and inactive are the calls of the source. Unless noted, the call rests on the fitted dose curve; in most records, active means well fitted curve in the direction sought with a large enough effect; inconclusive means small, poorly fitted or top-dose-only effect, or another doubt; inactive means no such curve, though single readings can be large; an effect the other way counts as inactive or inconclusive.

Chain of Pyruvate kinase (Leishmania mexicana) (Q27686 2-499 E452W): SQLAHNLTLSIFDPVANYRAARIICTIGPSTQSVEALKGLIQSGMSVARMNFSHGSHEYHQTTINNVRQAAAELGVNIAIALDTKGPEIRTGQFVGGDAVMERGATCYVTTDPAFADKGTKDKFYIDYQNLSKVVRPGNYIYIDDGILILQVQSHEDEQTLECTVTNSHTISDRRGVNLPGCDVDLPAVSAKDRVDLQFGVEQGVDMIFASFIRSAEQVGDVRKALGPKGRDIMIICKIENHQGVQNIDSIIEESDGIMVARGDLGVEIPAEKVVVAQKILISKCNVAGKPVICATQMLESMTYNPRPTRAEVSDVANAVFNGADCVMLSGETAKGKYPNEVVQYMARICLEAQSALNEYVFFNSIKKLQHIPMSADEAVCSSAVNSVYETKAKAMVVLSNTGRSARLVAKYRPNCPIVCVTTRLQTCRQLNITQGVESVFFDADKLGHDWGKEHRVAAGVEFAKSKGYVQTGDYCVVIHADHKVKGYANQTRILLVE
Chain of Alpha-galactosidase A (Homo sapiens) (P06280 whole entry, looked up): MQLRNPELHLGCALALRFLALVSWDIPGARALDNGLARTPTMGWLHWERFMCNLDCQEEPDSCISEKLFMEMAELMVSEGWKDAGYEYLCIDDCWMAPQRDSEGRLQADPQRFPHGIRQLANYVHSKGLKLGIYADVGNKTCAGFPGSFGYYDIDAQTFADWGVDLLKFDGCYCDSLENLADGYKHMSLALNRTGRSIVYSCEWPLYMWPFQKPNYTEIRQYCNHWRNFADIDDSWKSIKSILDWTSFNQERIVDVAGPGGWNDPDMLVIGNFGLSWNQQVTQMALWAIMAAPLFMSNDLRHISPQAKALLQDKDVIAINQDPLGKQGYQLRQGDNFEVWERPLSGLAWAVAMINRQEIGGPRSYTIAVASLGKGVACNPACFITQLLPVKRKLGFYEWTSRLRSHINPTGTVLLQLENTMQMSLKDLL
Chain of Pyruvate kinase PKM (Homo sapiens) (P14618 whole entry, looked up): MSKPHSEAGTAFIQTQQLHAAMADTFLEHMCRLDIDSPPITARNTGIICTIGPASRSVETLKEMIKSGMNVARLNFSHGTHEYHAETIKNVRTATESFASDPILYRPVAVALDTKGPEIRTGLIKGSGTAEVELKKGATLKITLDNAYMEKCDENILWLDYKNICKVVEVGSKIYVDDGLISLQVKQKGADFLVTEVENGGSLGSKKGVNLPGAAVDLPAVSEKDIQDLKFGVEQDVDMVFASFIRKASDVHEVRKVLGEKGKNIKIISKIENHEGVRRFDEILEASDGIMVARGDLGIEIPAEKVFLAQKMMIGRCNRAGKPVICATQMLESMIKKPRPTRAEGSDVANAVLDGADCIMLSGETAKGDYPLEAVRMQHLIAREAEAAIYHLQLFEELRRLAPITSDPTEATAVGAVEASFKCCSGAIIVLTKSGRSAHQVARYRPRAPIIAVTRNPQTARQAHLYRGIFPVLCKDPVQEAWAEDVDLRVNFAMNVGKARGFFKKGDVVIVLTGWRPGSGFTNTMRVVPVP
Chain of ATP-dependent 6-phosphofructokinase (Trypanosoma brucei brucei) (O15648 whole entry, looked up): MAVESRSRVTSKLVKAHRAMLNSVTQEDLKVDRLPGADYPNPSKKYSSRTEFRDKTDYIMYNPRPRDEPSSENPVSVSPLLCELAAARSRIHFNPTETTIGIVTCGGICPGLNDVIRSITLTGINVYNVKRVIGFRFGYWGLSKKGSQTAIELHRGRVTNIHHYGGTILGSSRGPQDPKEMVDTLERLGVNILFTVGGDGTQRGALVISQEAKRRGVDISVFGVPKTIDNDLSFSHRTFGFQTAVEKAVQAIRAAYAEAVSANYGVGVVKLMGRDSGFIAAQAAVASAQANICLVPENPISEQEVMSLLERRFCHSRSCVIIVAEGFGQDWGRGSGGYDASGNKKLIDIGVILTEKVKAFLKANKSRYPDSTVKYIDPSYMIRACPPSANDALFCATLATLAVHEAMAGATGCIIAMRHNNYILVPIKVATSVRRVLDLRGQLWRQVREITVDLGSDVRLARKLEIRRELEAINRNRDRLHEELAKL
Chain of Cytochrome P450 2C9 (Homo sapiens) (P11712 whole entry, looked up): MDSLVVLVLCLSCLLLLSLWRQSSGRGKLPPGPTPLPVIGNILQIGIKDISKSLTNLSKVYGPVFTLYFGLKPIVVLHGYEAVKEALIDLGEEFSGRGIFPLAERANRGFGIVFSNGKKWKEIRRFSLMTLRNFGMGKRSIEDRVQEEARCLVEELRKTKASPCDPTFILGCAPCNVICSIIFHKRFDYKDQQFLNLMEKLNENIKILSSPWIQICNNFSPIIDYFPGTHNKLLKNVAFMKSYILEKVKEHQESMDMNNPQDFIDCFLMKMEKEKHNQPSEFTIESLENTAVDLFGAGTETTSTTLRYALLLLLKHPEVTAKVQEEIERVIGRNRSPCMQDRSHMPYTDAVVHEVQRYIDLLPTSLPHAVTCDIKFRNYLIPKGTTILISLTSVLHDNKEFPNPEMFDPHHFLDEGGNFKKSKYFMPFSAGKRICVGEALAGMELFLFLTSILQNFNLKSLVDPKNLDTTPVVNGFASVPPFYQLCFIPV

On to `CCn1cc(C(=O)O)c(=O)c2cc(F)c(N3CCN[C@@H](C)C3)c(F)c21`, for which the call in assay [1], in assay [2], in assay [3], in [4], in [5] and in assay [6] was inactive. The Potency result in the assay with AS120, with ATS189, in the assay with CP191, with CP237, in the assay with CP238 and with CP247 was “inactive” in each case. For the same compound, the Potency result with CP265, in the assay on CP269, in the assay with Dd2, in the assay on P93_24, with PC26 and in the assay with PC49 was “inactive” throughout. Also, the Potency entry in the assay on SC27B is “inactive”.

In the case of `C[C@@](N)(Cc1ccc(O)c(O)c1)C(=O)O`, the call in assay [1], in [2], in assay [3], in assay [4] and in assay [5] was inactive.

Regarding `C[C@@H](C[N+](C)(C)C)OC(N)=O`, in assay [7], the Potency result is “inactive”. Besides, the outcome in assay [1], in assay [2], in [3], in assay [4] and in assay [5] was inactive.

Take `C[C@@H](CCc1ccccc1)NC[C@H](O)c1ccc(O)c(C(N)=O)c1`: the compound was called inactive in assay [2], in assay [3], in [5] and in assay [6]. For the same compound, the Potency entry in the assay on AS120, in the assay on ATS189, in the assay with CP191, with CP237, in the assay with CP238 and in the assay on CP247 was “inactive” throughout. Further, the Potency result in the assay on CP265, with CP269, with Dd2, in the assay with P93_24, with PC26 and in the assay on PC49 was “inactive” in each case. The Potency entry with SC27B is “inactive”.

In the case of `NC(=O)c1cc[n+](CC2=C(C(=O)O)N3C(=O)[C@@H](NC(=O)[C@H](c4ccccc4)S(=O)(=O)[O-])[C@@H]3SC2)cc1`, the outcome in assay [1], in assay [2], in [3], in [4], in assay [5] and in assay [6] was inactive. Also, the Potency is 3160 nM (active) in the assay with AS120; 1580 nM (active) in the assay on ATS189; 1410 nM (active) in the assay on CP191; 1410 nM (active) with CP237; 3550 nM (active) in the assay with CP238; 3550 nM (active) in the assay with CP247. The Potency with CP265 was 1410 nM (active); in the assay with CP269, 1610 nM (active); in the assay with Dd2, 1260 nM (active); in the assay with P93_24, 1260 nM (active); with PC26 it was 1810 nM (active); in the assay on PC49, 3160 nM (active). In addition, in the assay on SC27B, the Potency was 2510 nM (active).

Take `C[C@@]12CC[C@@H]3c4ccc(O)cc4CC[C@H]3[C@H]1CC[C@H]2O`: the Potency result in [7] was “inactive”.

`CC(C)(C)NC[C@H](O)c1cc(O)cc(O)c1`: the outcome in assay [1], in assay [2], in [3], in assay [4], in assay [5] and in assay [6] was inactive. Further, the Potency entry in the assay with AS120, with ATS189, in the assay with CP191, in the assay with CP237, in the assay with CP238 and with CP247 was “inactive” each time. In addition, the Potency entry with CP265, in the assay with CP269, in the assay with Dd2, in the assay on P93_24, with PC26 and in the assay with PC49 was “inactive” each time. Also, in the assay with SC27B, the Potency result was “inactive”.

For `N[C@H](C(=O)N[C@@H]1C(=O)N2C(C(=O)O)=C(Cl)CS[C@@H]12)c1ccccc1`, the compound was called inactive in assay [1], in assay [2], in assay [3], in [4] and in [5].

For the compound `CC(=O)O[C@@H](C)C[N+](C)(C)C`, the compound was classed as inactive in [1], in [2], in assay [3], in [4], in [5] and in [6]. In addition, the Potency result with AS120, with ATS189, in the assay on CP191, in the assay on CP237, in the assay on CP238 and with CP247 was “inactive” each time. In addition, the Potency result in the assay with CP265, with CP269, with Dd2, with P93_24, in the assay on PC26 and with PC49 was “inactive” each time. For the same compound, the Potency result in the assay with SC27B is “inactive”.

For `O=C(O)CNC(=O)[C@@H](CS)Cc1ccccc1`, the result in [1], in assay [2], in assay [3], in assay [4] and in assay [5] was inactive.
